This passage reports growth results from PubChem BioAssay (NCI).

This is part of a sample that, as a whole, favours compounds with a hit. Of some 83,000 tested, about 20% had one in any assay.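 Percent growth is the endpoint: 0 to 100 indicates growth inhibition (40 means 60% inhibition), 0 means no net growth, and negative values indicate cell death.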 Unmarked numbers belong to inactive results. The source made the active and inactive calls.

For this test, the system named is RPMI-8226 leukemia. The test is described as follows: NCI-60 one-dose screen, 48 h (100 = growth as untreated, 0 = no growth, -100 = all killed). As to conditions: 10 µM. As to the method: Growth inhibition of the RPMI-8226 human tumor cell line is measured as a screen for anti-cancer activity. Cells are grown in 96 well plates and exposed to the test compound for 48 hours. Compounds are tested at a single concentration, which is 10^-5 M for most compounds. The reported endpoint is percent growth (GI% or GIPRCNT), where numbers from 0 - 100% represent growth inhibition, and numbers from -100% - 0 represent cell death. For example, a value of 40 represents 60% growth inhibition. A value of 0 means no net growth occurred over the course of the experiment. A value of -40 indicates 40% of cells at the beginning of the experiment died by the end of the experiment. A value of -100 means all cells are dead at the end of the experiment.
NCI-60 Human Tumor Cell Lines Screen was performed using the standard one-dose NCI protocol, which is described in more detail at https://dtp.cancer.gov/discovery_development/nci-60/default.htm.
Compounds with GIPRCNT values below 10 were considered active. Activity score was based on GIPRCNT using the following formula: […]
Score is 0 for GIPRCNT values of 100 or above, 50 for GIPRCNT values of 0, and 100 for GIPRCNT values of -100.
For `CCc1cc2n(n1)-c1ncc(C(=O)OC)cc1Oc1ccccc1-2`, the growth was 93.3%.
Next, `CCN1CCOC1C(C)C` (stereo not given): 106%.
The same measure for `CCCCCCCCCCCCCCCCCBr`: 102%.
Take `O=S(=O)(NCl)c1ccccc1`: the growth is 105%.
The same measure for `COc1ccc(-c2nnc(SCC(=O)c3ccccc3)o2)cc1`: 89%.
The same measure for `CCOc1nc(-c2ccccc2)cc2c(O)c(C(=O)NC(C)C)[nH]c(=O)c12`: 40.1%; for `O=C(Nc1cccc(Cl)c1)OCC(COC(=O)Nc1cccc(Cl)c1)(COC(=O)Nc1cccc(Cl)c1)[N+](=O)[O-]`: 19.5%.
Turning to `O=C(Nc1cccc(F)c1)Nc1cccc(Cl)c1`, the growth is 66.6%.
Next, `CCCOCC(O)CNCCN` (stereo not given): 101%; `COc1ccc(C2C=C(c3ccc(Cl)cc3)N=C3SC=CN32)c(Br)c1` (stereo not given): 52.3%; `CCOC(=O)Nc1ccc2c(c1)C(=O)N(CC)c1ccccc1O2`: 12.4%.
The same measure for `O=C1NN(c2ccccc2)C(c2cccnc2)=N/C1=C\c1cccnc1`: 83.3%; for `N#Cc1ncc(-c2cc(F)ccc2F)c(NC2CCCCCC2)n1`: 57.8%; for `C[C@]12CC[C@H]3[C@@H](CC=C4C[C@@H](O)CC[C@@]43C)[C@@H]1CC[C@@H]2C(=O)C/C=N/O`: 59.6%.
The same measure for `CCOC(=O)c1ccc(NC(=O)Nc2nncs2)cc1`: 6.49% (active).
Consider `COc1ccc(N2CCN(c3nc(-c4ccccc4)c(C#N)c(=O)[nH]3)CC2)cc1`, for which the growth is 91.3%.
The same measure for `COc1cc(C(c2c[nH]c3ccccc23)N2CCCC2)ccc1OCc1ccccc1` (stereo not given): 32.3%; for `Cc1ccc(S(=O)(=O)Nc2cccc3[nH]c(C(F)(F)F)nc23)cc1`: -3.69% (active); for `N#CC1C=Cc2c(ccc3ccccc23)N1C(=O)c1ccccc1` (stereo not given): 38.1%.
Next, `Fc1ccc(-c2cc(C(Cl)Cl)no2)cc1`: 96.1%; `Cc1cc(C)c(C(=O)OC(C)CNC2CCCCC2)c(C)c1` (stereo not given): 92.9%; `Nc1ncncc1-c1ccc(F)cc1`: 109%.
Next, `CCOC(=O)c1c(C)n(-c2ccc(Cl)cc2)c2ccc(OC(=O)/C=C/c3ccccc3)cc12`: 67.6%; `CCOC(=O)c1ccc(N(C=O)CCC(=O)CCl)cc1`: -20.4% (active).
Turning to `O=C(OCc1ncc(-c2ccc(C(F)(F)F)cc2)c(NC2CCCCCC2)n1)c1c(F)c(F)c(F)c(F)c1F`, the growth is -6.54% (active).
Next, `NC(N)=NS(=O)(=O)c1ccc(Nc2ccc3nnc(-c4ccncc4)n3n2)cc1`: 104%.
The same measure for `CCCCCC(=O)N1c2ccccc2NC2=C(C(=O)CC(c3ccc(OC)c(OC)c3)C2)C1c1ccc(C(F)(F)F)cc1` (stereo not given): 21.6%; for `COc1ccc(C2C=C(c3ccc(Cl)c(Cl)c3)N=C3SC(C)=CN32)cc1OC` (stereo not given): 38.4%; for `CNC(=O)c1cc(Oc2ccc(NC(=O)Nc3ccc(Cl)c(C(C)(C)C)c3)c(F)c2)ccn1`: 34.2%.
As for `COc1ccc(-c2nnc(N3CCN(C(=O)CN4CCN(c5ccc(Cl)cc5)CC4)CC3)nc2-c2ccc(OC)cc2)cc1`, the growth was -44.9% (active).
With `COc1ccc(C2CC(c3ccc(-c4ccccc4)cc3)=NN2c2ccc(S(N)(=O)=O)cc2)cc1` (stereo not given), the growth was 57.2%.
The same measure for `CC(=O)c1c(O)cc2c3c1OC(C)(C)C1CCC(C)(CC31)O2` (stereo not given): 54.4%; for `NC(=O)C1CCCN(Cc2c[nH]c3ccccc23)C1` (stereo not given): 105%; for `CC(Oc1ccc(Cl)cc1)c1ccccc1` (stereo not given): 101%.
The same measure for `COc1ccc(-c2cc(/C=C/C(=O)c3ccc(N)cc3)[nH]n2)cc1OC`: -12.6% (active); for `Cc1nn2c(/C=C3/C(=O)Nc4ccc(Cl)cc43)c(-c3ccccc3)nc2s1`: 23.7%.
As to `CC(C)C[C@H](NC(=O)Cn1ccc(Nc2ccccc2)cc1=O)B(O)O`, the growth is 1.74% (active).
The same measure for `O=C(O)CNS(=O)(=O)c1ccc(OCCOc2ccc(S(=O)(=O)NCC(=O)O)cc2)cc1`: 109%; for `O=C1CC[C@@H](C(=O)N[C@H]2CSSC[C@@H](C(=O)NCCc3ccccc3)NC(=O)[C@H](Cc3ccccc3)NC(=O)[C@@H]3CCCN3C(=O)[C@@H]3CCCN3C2=O)N1`: 108%; for `Nc1ccc2c(c1)Cc1cc(N)c(Cl)cc1-2`: 96.8%.
